A short description of experiment [1]: ATG_Sox_CIS: Attagene CIS-FACTORIAL HepG2 Assay for human SRY-box transcription factor (SOX) (AID 2282960). Conditions: HepG2 Attagene cis-factorial SOX reporter, mRNA; actives raise or lower the signal. In outline:
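HepG2, cis reporter units, 24 h exposure. Reporter mRNA: RT-PCR → FAM labelling → HpaI → CE fluorescence. Bidirectional fit vs DMSO.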

Experiment [2] deals with Transcription factor Sp1 (Homo sapiens) (UniProt P08047). Nature of the experiment: ATG_Sp1_CIS: Attagene CIS-FACTORIAL HepG2 Assay for human Specificity Protein 1 (Sp1) (AID 2282961). The following applies: HepG2 Sp1 cis-reporter transcription, actives raise or lower the signal. The method in brief: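 Liver-derived HepG2 cells, cis-element reporter library, 24 h treatment; RNA isolated, cDNA amplified with reporter-specific primers, FAM-labeled fragments sized on capillary analyzer. DMSO baseline, bidirectional curve fit.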

A short description of experiment [3]: ATG_SREBP_CIS: Attagene CIS-FACTORIAL HepG2 Assay for human Sterol Regulatory Element Binding (SREBP) (AID 2282962). The following applies: HepG2 Attagene cis-factorial SREBP reporter, mRNA; actives raise or lower the signal. The method in brief:
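Readout: fluorescent reporter-transcript peaks resolved by capillary electrophoresis after RT-PCR. Cells were human HepG2 carrying transfected cis-promoter reporter constructs, dosed for 24 h. Gain or loss of signal was fitted against DMSO controls.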

Experiment [4] addresses Signal transducer and activator of transcription 3 (Homo sapiens) (UniProt P40763). Description: ATG_STAT3_CIS: Attagene CIS-FACTORIAL HepG2 Assay for human Signal Transducer and Activator of Transcription 3 (STAT3) (AID 2282963). The following applies: HepG2, Attagene cis-factorial STAT3 reporter transcription; actives raise or lower the signal. The method in brief: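 Readout: fluorescent reporter mRNA fragments resolved by capillary electrophoresis. Setup: HepG2 transfected with MRTUs reporting endogenous transcription-factor activity, dosed 24 h. Gain or loss of signal fitted bidirectionally against DMSO control.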

Experiment [5] is described as follows: ATG_TA_CIS: Attagene CIS-FACTORIAL HepG2 Assay for human TA Basal Promoter (AID 2282964). Conditions: HepG2 Attagene CIS-factorial TA basal promoter reporter; actives raise or lower the signal. In outline: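 Steps: transfect HepG2 with MRTUs; dose 24 h; isolate RNA, DNase-treat, reverse-transcribe; PCR and FAM-label reporter cDNA; digest with HpaI 2h at 37 C; run capillary electrophoresis. Activity fitted both directions against DMSO.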

A short description of experiment [6]: ATG_TCF_b_cat_CIS: Attagene CIS-FACTORIAL HepG2 Assay for human T-Cell-Factor with beta-catenin (TCF/b-cat) (AID 2282965). Conditions: HepG2 TCF/beta-catenin cis-reporter transcription, actives raise or lower the signal. The method in brief: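 Cells of the HepG2 line carry transiently transfected reporter units whose promoters respond to endogenous factors. Twenty-four hours post-dosing, reporter mRNA induction is measured by fluorescent RT-PCR and capillary electrophoresis, with DMSO as baseline.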

Experiment [7] can be described thus: ATG_TAL_CIS: Attagene CIS-FACTORIAL HepG2 Assay for human TAL Basal Promoter (AID 2282966).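 Further: background control endpoint measuring basal TAL promoter reporter mRNA not a specific factor.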 The following applies: HepG2 Attagene cis-factorial TAL promoter reporter; actives raise or lower the signal. In outline:
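Transiently transfected HepG2 (cis-regulated reporter units), 24 h treatment, mRNA read by fluorescent CE after RT-PCR; bidirectional fit, DMSO baseline.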

The nature of experiment [8]: ATG_TGFb_CIS: Attagene CIS-FACTORIAL HepG2 Assay for human Transforming Growth Factor (TGF) (AID 2282967). The following applies: HepG2 Attagene CIS TGFb reporter, mRNA transcription; actives raise or lower the signal. The method in brief: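 Cells were dosed for 24 hours, after which total RNA was reverse-transcribed and reporter sequences amplified, labeled and sized by capillary electrophoresis. Activity was fitted in both directions against DMSO.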

Experiment [9] is described as follows: ATG_VDRE_CIS: Attagene CIS-FACTORIAL HepG2 Assay for human Vitamin D Receptor Element (VDRE) (AID 2282968). Conditions: HepG2 VDRE cis-reporter transcription, actives raise or lower the signal. The method in brief:
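Transient MRTU transfection of HepG2, 24 h compound exposure. Readout: reporter transcripts via RT-PCR and capillary electrophoresis, fluorescence. Bidirectional fit vs DMSO.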

Experiment [10] addresses Steroid hormone receptor ERR1 (Homo sapiens) (UniProt P11474). Nature of the experiment: ATG_ERRa_TRANS: Attagene TRANS-FACTORIAL HepG2 Assay for human Estrogen-Related Receptor alpha (ERRa) (AID 2282971; active means hit-call score of the fitted dose curve at least 0.9, where 1 is the maximum). Conditions: HepG2 Attagene TRANS reporter, ERRa transactivation. The method in brief:
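HepG2 cells transiently transfected with multiplexed GAL4-UAS reporter units reading chimeric ERRa-Gal4 activity; 24 h compound exposure. Reporter mRNA measured by RT-PCR, 6-FAM labelling, HpaI digest and capillary electrophoresis; gain of signal fitted versus DMSO baseline.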

Experiment [11] deals with X-box-binding protein 1 (Homo sapiens) (UniProt P17861). Nature of the experiment: ATG_Xbp1_CIS: Attagene CIS-FACTORIAL HepG2 Assay for human X-box Binding Protein 1 (XBP1) (AID 2282972). Conditions: HepG2 XBP1 cis-element reporter, Attagene multiplex; actives raise or lower the signal. In outline:
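Read-out: fluorescent reporter mRNA fragments resolved by capillary electrophoresis after RT-PCR. Human HepG2 liver cells carried transfected cis-promoter reporter units and were exposed to chemicals for 24 hours. Gain or loss of signal fitted relative to DMSO baseline.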

The target of experiment [12] is Androgen receptor (Homo sapiens) (UniProt P10275). Nature of the experiment: ATG_AR_TRANS: Attagene TRANS-FACTORIAL HepG2 Assay for human Androgen Receptor (AR) (AID 2282973; active means hit-call score of the fitted dose curve at least 0.9, where 1 is the maximum). The following applies: HepG2 Attagene TRANS-FACTORIAL AR reporter transcription. The method in brief: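 HepG2 cells transiently transfected with multiplexed GAL4-UAS reporter units and chimeric NR-Gal4 fusion; 24 h compound exposure. Reporter mRNA measured by RT-PCR, 6-FAM labelling, HpaI digestion and capillary electrophoresis; gain-of-signal fitted relative to DMSO baseline.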

Experiment [13] can be described thus: ATG_M_19_TRANS: Attagene TRANS-FACTORIAL HepG2 Assay for M19 Transcription Factor (Internal Marker) (AID 2282974; active means hit-call score of the fitted dose curve at least 0.9, where 1 is the maximum). The following applies: HepG2 Attagene TRANS-FACTORIAL M19 internal marker reporter. In outline: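 Transfected HepG2 (GAL4-UAS MRTUs), 24 h compound, TriZol RNA, DNase-treated RT, reporter PCR, FAM label, HpaI digest, CE fluorescence; gain vs DMSO.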

Experiment [14] deals with Glucocorticoid receptor (Homo sapiens) (UniProt P04150). Description: ATG_GR_TRANS: Attagene TRANS-FACTORIAL HepG2 Assay for human Glucocorticoid Receptor (GR) (AID 2282978; active means hit-call score of the fitted dose curve at least 0.9, where 1 is the maximum;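 further: activators score as hits since higher reporter transcript over DMSO is fitted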). The following applies: HepG2 Attagene TRANS GR reporter, mRNA transcription. In outline:
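After 24 h incubation with test chemical, transfected HepG2 cells were lysed for RNA; reporter cDNA was amplified, FAM-labelled, HpaI-digested and sized on a capillary analyser. Signal gain relative to DMSO was scored.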

In experiment [15] the target is Oxysterols receptor LXR-alpha (Homo sapiens) (UniProt Q13133). Description: ATG_LXRa_TRANS: Attagene TRANS-FACTORIAL HepG2 Assay for human Liver X Receptor alpha (LXRa) (AID 2282980; active means hit-call score of the fitted dose curve at least 0.9, where 1 is the maximum). Conditions: HepG2 Attagene TRANS reporter, LXRa transactivation. The method in brief:
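HepG2 cells were transiently transfected with multiplexed reporter units driven by chimeric LXRa–GAL4 fusion proteins, then dosed for 24 h. Reporter mRNA was quantified by RT-PCR, fluorescent labelling and capillary electrophoresis; gain of signal fitted against DMSO baseline.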

The target of experiment [16] is Oxysterols receptor LXR-beta (Homo sapiens) (UniProt P55055). Nature of the experiment: ATG_LXRb_TRANS: Attagene TRANS-FACTORIAL HepG2 Assay for human Liver X Receptor beta (LXRb) (AID 2282981; active means hit-call score of the fitted dose curve at least 0.9, where 1 is the maximum). Conditions: HepG2 Attagene TRANS GAL4-LXRb reporter, mRNA. The method in brief:
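Readout: fluorescent reporter mRNA fragments resolved by capillary electrophoresis after RT-PCR. System: transiently transfected human HepG2, exogenous LXRb-Gal4 chimera driving GAL4-UAS reporter, 24 h dosing. Activity fitted upward against DMSO baseline.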

Experiment [17] can be described thus: ATG_GAL4_TRANS: Attagene TRANS-FACTORIAL HepG2 Assay for GAL4 (Internal Marker) (AID 2282976; active means hit-call score of the fitted dose curve at least 0.9, where 1 is the maximum). The following applies: HepG2 Attagene TRANS GAL4 internal marker reporter. The method in brief: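 HepG2 cells transiently transfected with multiplexed GAL4-UAS reporter constructs were dosed for 24 h. Reporter mRNA was measured by RT-PCR, 6-FAM primer extension, HpaI digestion and capillary electrophoresis, and gain of signal was fitted relative to DMSO.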

The target of experiment [18] is Bile acid receptor (Homo sapiens) (UniProt Q96RI1). Description: ATG_FXR_TRANS: Attagene TRANS-FACTORIAL HepG2 Assay for Farnesoid X Receptor (FXR) (AID 2282979; active means hit-call score of the fitted dose curve at least 0.9, where 1 is the maximum;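 further: hits raise reporter mRNA above DMSO so AC50 marks FXR activation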). Conditions: HepG2 Attagene TRANS FXR-GAL4 reporter transcription. The method in brief: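 HepG2 cells transiently transfected with reporter constructs in which a chimeric FXR-GAL4 protein drives a GAL4-UAS reporter; 24 h compound exposure. Reporter mRNA measured by RT-PCR, FAM labelling, HpaI digestion and capillary electrophoresis; gain-of-signal versus DMSO.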

The target in experiment [19] is Estrogen receptor (Homo sapiens) (UniProt P03372). Nature of the experiment: ATG_ERa_TRANS: Attagene TRANS-FACTORIAL HepG2 Assay for human Estrogen Receptor alpha (ERa) (AID 2282970; active means hit-call score of the fitted dose curve at least 0.9, where 1 is the maximum). The following applies: HepG2 Attagene TRANS ERa GAL4 reporter, mRNA. In outline: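 One of 30 multiplexed endpoints from a HepG2 TRANS system, this one reports ERa-Gal4-driven reporter mRNA. Transcripts were quantified 24 hours post-dosing by fluorescent RT-PCR and capillary electrophoresis, with activity scored as induction over DMSO.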

Molecules are shown by their SMILES. Records with an inconclusive call do not appear. Calls of active or inactive are those of the source. How the source made its calls, unless noted: active means hit-call score of the fitted dose curve at least 0.9, where 1 is the maximum; inactive means score below 0.9.

X-box-binding protein 1 (Homo sapiens), sequence (P17861 whole entry, looked up, the tested form may be a part): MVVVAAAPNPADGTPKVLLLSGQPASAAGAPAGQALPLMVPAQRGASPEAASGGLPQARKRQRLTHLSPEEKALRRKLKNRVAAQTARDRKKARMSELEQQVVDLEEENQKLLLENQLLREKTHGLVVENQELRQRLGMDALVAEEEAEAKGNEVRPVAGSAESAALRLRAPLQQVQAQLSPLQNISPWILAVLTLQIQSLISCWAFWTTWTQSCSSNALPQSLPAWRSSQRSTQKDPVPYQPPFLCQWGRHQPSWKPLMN
Oxysterols receptor LXR-alpha (Homo sapiens), sequence (Q13133 whole entry, looked up, the tested form may be a part): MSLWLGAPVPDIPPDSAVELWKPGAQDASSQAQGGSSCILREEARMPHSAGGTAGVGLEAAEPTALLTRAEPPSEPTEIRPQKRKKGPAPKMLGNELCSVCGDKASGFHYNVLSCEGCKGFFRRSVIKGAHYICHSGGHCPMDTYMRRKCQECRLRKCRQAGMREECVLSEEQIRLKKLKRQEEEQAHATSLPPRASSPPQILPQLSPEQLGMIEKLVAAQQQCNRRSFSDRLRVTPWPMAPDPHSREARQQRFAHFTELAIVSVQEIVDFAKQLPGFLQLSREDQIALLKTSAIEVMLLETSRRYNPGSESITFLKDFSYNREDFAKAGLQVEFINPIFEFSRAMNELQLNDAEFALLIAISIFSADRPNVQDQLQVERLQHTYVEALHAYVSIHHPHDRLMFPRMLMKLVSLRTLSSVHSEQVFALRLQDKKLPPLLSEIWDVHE
Transcription factor Sp1 (Homo sapiens), sequence (P08047 whole entry, looked up, the tested form may be a part): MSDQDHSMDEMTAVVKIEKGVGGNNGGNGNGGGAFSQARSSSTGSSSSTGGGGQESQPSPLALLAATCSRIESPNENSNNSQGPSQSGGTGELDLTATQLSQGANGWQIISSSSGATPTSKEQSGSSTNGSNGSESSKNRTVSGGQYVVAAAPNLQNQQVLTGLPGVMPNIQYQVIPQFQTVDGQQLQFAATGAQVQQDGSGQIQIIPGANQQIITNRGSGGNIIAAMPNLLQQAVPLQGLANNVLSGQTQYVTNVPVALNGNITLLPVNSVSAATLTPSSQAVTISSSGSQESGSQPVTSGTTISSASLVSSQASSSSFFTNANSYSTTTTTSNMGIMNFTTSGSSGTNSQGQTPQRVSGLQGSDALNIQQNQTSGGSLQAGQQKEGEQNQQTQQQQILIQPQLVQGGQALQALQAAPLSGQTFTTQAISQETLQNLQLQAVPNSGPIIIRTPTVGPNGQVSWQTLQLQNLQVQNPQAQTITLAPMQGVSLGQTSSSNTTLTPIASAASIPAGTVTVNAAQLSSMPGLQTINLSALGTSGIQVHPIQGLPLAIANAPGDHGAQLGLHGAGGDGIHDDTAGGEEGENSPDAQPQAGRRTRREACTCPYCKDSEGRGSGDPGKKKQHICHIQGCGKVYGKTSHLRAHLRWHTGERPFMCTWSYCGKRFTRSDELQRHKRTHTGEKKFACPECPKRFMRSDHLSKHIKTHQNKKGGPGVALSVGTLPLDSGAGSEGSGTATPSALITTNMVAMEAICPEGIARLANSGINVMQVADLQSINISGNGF
Signal transducer and activator of transcription 3 (Homo sapiens), sequence (P40763 whole entry, looked up, the tested form may be a part): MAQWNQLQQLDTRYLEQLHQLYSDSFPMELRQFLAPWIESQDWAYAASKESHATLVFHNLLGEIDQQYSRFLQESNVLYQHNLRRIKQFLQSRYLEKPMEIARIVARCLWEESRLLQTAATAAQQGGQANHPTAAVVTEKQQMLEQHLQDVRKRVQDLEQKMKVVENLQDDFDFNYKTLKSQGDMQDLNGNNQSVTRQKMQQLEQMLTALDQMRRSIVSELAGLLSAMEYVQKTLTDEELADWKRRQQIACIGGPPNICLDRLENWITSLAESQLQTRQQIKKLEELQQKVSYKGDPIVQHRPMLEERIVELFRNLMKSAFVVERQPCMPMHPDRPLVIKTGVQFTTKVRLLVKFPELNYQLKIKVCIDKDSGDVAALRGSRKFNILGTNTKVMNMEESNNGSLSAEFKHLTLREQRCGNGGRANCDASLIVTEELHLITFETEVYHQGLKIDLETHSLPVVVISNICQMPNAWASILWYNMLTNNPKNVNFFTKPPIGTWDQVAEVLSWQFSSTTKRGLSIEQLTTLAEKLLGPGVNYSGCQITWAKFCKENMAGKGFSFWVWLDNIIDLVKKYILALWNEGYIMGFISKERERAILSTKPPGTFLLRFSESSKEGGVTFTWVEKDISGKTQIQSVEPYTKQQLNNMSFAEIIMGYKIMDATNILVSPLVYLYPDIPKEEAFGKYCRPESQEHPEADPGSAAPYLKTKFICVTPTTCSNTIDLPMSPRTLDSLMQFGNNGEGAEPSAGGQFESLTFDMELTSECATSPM
Glucocorticoid receptor (Homo sapiens), sequence (P04150 whole entry, looked up): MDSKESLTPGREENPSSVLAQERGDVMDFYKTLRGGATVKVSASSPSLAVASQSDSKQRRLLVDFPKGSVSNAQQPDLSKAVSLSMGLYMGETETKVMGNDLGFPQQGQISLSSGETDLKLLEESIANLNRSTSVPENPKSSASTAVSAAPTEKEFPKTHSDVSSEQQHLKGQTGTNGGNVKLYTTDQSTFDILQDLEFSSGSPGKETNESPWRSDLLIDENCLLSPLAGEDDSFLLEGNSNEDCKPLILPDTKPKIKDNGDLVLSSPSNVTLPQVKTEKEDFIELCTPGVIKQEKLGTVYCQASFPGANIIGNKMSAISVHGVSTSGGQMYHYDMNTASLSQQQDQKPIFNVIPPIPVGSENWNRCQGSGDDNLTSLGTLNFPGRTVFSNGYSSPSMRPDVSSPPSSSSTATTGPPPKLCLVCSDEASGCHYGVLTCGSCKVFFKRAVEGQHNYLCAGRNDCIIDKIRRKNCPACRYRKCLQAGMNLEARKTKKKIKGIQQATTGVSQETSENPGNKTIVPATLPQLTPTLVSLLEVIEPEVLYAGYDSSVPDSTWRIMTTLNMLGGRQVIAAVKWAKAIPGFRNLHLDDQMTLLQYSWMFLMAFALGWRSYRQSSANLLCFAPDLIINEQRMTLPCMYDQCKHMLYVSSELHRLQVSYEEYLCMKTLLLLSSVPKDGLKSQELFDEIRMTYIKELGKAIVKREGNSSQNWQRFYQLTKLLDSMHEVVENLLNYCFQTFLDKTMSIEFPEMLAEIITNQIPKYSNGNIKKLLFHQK
Oxysterols receptor LXR-beta (Homo sapiens), sequence (P55055 whole entry, looked up, the tested form may be a part): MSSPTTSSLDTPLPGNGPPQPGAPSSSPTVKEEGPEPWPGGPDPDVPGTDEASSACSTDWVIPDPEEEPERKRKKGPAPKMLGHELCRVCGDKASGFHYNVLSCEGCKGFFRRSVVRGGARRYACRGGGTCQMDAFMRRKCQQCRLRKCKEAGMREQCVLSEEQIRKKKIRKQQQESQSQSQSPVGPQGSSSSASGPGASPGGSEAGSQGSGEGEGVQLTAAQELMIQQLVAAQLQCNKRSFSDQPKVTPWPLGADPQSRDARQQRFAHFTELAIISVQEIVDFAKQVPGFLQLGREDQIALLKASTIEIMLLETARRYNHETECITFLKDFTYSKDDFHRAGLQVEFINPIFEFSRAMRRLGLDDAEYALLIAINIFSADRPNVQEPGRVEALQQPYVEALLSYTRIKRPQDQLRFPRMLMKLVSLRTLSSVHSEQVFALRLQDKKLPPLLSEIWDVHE
Steroid hormone receptor ERR1 (Homo sapiens), sequence (P11474 whole entry, looked up, the tested form may be a part): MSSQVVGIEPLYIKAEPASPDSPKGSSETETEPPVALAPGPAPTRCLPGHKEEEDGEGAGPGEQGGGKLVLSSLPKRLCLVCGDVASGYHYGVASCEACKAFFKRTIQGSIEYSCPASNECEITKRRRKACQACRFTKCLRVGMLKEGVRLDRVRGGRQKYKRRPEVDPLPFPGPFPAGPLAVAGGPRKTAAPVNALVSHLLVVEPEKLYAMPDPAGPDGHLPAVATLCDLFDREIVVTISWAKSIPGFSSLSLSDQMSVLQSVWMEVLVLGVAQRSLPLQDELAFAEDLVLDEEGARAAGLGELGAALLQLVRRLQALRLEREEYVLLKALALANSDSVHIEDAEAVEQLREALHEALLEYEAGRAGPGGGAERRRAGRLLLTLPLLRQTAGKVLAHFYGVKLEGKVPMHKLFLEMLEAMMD
Bile acid receptor (Homo sapiens), sequence (Q96RI1 whole entry, looked up, the tested form may be a part): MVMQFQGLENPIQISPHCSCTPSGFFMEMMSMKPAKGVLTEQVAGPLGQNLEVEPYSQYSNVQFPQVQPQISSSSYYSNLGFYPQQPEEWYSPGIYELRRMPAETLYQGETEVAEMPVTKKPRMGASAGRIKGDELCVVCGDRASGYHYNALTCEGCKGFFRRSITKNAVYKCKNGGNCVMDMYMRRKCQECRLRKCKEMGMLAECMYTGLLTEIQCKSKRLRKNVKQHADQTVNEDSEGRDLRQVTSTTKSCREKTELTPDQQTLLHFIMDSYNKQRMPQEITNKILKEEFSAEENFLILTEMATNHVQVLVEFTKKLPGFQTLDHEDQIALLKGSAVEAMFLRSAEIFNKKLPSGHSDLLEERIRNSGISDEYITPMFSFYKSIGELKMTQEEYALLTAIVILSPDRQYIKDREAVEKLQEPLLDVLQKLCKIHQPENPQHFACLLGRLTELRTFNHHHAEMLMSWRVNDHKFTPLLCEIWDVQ
Estrogen receptor (Homo sapiens), sequence (P03372 whole entry, looked up, the tested form may be a part): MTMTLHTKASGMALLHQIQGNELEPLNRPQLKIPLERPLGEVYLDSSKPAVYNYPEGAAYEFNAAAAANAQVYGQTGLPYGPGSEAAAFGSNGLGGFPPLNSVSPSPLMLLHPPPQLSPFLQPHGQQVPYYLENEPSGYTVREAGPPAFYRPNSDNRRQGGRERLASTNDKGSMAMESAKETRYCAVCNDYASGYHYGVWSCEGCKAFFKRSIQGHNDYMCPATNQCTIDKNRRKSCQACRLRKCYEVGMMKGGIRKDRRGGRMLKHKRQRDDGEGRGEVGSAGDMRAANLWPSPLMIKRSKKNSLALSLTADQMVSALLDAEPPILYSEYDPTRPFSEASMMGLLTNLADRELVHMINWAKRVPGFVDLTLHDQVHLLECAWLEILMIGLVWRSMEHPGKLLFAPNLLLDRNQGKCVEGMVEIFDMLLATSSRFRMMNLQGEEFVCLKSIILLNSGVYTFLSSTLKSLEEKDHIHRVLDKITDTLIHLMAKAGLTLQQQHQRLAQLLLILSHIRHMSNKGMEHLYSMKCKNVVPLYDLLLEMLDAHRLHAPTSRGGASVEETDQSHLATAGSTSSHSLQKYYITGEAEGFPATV

As a reminder, the AC50 is the concentration at which the activity in the assay is half-maximal. Turning to `CCSC(C)CC1CC(=O)C(C(CC)=NOC/C=C/Cl)=C(O)C1` (configuration not stated), the compound was called inactive in experiment [1], in experiment [2], in [3], in experiment [4], in experiment [5] and in experiment [6]. Also, the outcome in [7], in [8], in [10], in [11], in [12] and in experiment [13] was inactive. For the same compound, the call in experiment [14] and in experiment [15] was inactive. Further, in experiment [9], the AC50 is 11.3 µM (active).
For `Cl/C=C/Cl`, the call in [1], in [2], in experiment [3], in experiment [4], in experiment [5] and in experiment [6] was inactive. Moreover, the compound was classed as inactive in experiment [7], in [8], in [9], in [11] and in experiment [16].
With `CCCCP(CCCC)CCCC`, the compound was called inactive in experiment [1], in experiment [2], in experiment [3], in [4], in experiment [5] and in experiment [6]. The call in [7], in [8], in experiment [9], in [11], in [13] and in experiment [17] was inactive. Moreover, the outcome in experiment [18], in [15] and in experiment [16] was inactive.
Regarding `C=C(C)C(=O)[O][Sn]([CH2]CCC)([CH2]CCC)[CH2]CCC`, the compound was classed as inactive in experiment [1], in experiment [2], in experiment [3], in experiment [4], in experiment [6] and in experiment [7]. Moreover, the compound was classed as inactive in experiment [8] and in experiment [19]. Besides, the AC50 is 591 nM (active) in [5], 0.185 µM (active) in experiment [9], 608 nM (active) in experiment [11] and 1.98 µM (active) in experiment [14].
For `CC(=O)[O][Hg][c]1ccccc1`, the outcome in [1], in experiment [3], in experiment [4], in experiment [5], in [6] and in [7] was inactive. In addition, the compound was called inactive in experiment [8], in [10], in [14], in experiment [15] and in experiment [16]. Also, the AC50 is 2.87 µM (active) in [2], 3.71 µM (active) in [9] and 3710 nM (active) in experiment [11].

For the origin of these results see PubChem BioAssay (EPA / NIEHS).
